Results filed as inconclusive are left out. Active and inactive are the calls of the source. Rule for the calls, unless noted: active = hit-call score of the fitted dose curve at least 0.9, where 1 is the maximum; inconclusive = response in the unintended direction; inactive = score below 0.9.

From PubChem BioAssay (EPA / NIEHS) come the findings set out here.

Assay [1] has as its target human Thyroid hormone Receptor alpha (TRa), THRA (gene 7067) (UniProt P10827). Kind of assay: ATG_hTRa_XSP2: Attagene TRANS-FACTORIAL Multi-Species (XSP2) HepG2 Assay for human Thyroid hormone Receptor alpha (TRa) (AID 2283838). In outline:
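HepG2 cells transiently transfected with multiplexed GAL4-UAS reporter units and exogenous NR-GAL4 chimeras; 24 h chemical exposure with 3 nM 6-alpha-fluorotestosterone and 1.5 nM norgestrel present. Reporter mRNA measured by RT-PCR, FAM labelling, HpaI digestion, capillary electrophoresis; gain-of-signal versus DMSO.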

The target of assay [2] is frog Thyroid hormone Receptor alpha (TRa), thra-a (gene 397942) (UniProt P15204). Put plainly: ATG_frTRa_XSP2: Attagene TRANS-FACTORIAL Multi-Species (XSP2) HepG2 Assay for frog Thyroid hormone Receptor alpha (TRa) (AID 2283839). In outline:
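Reporter transcripts were measured by RT-PCR with capillary electrophoresis after 24 h dosing of HepG2 carrying transiently transfected multi-reporter units, including a chimeric frog TRa-GAL4 construct. Activity was taken as increase over DMSO vehicle.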

The target in assay [3] is human Thyroid hormone Receptor beta (TRb), THRB (gene 7068) (UniProt P10828). Put plainly: ATG_hTRb_XSP2: Attagene TRANS-FACTORIAL Multi-Species (XSP2) HepG2 Assay for human Thyroid hormone Receptor beta (TRb) (AID 2283840).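 Note: actives raise reporter mRNA so potency reflects agonist-like gain of signal.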 In outline:
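Activity of exogenous human TRb–Gal4 fusion measured by reporter mRNA from RT-PCR and capillary electrophoresis, 24 h after dosing transfected HepG2. 6-alpha-fluorotestosterone (3 nM) and norgestrel (1.5 nM) present. Gain-of-signal fit relative to DMSO.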

Assay [4] is described as follows: CPHEA_Stoker_NIS_Cytotoxicity: Cytotoxicity Assessment for CPHEA's Radioactive Iodide Uptake (RAIU) Assay for Sodium/Iodide Symporter (NIS) Inhibition, Stoker and Laws Labs (AID 2283897).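 For AC50: active means loss of ATP signal versus DMSO meaning cytotoxicity.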 The method in brief: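 hNIS-HEK293T-EPA human kidney cells were exposed for 2 hours at room temperature to test chemicals (0.001–100uM, 0.5% final DMSO) in HEPES-buffered HBSS, pH 7.4. Viability was read as ATP content by luciferase bioluminescence, loss of signal versus DMSO.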

Assay [5] addresses PGR (gene 5241) (UniProt P06401). Kind of assay: TOX21_PR_BLA_Followup_Antagonist_ratio: Tox21 HEK293 Progesterone Receptor (PR) Antagonism Beta-lactamase Follow-Up Assay, Ratio (AID 2283934). The method in brief:
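PR-UAS-bla HEK293T cells in medium with 2% charcoal-stripped FBS were treated with compounds plus 1 nM (final) promegestone (R5020) for 16 hr at 37C. LiveBLAzer B/G FRET substrate was then added for 2 h at room temperature; signal is cleaved/uncleaved substrate ratio versus DMSO.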

The nature of assay [6]: TOX21_PR_BLA_Followup_Agonist_viability: Viability Assessment in the Tox21 HEK293 Progesterone Receptor (PR) Agonism Beta-lactamase Follow-Up Assay (AID 2283935).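 Note: signal loss means lower viability so actives are cytotoxic.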 The method in brief:
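PR-UAS-bla HEK293T cells in 2% charcoal-stripped FBS medium, compound added after 6 hr plating, 16 hr at 37C/5% CO2. After bla FRET read, CellTiter-Glo added; luminescence read after 30 min at room temperature; signal loss marks cytotoxicity.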

A short description of assay [7]: TOX21_PR_BLA_Followup_Antagonist_viability: Viability Assessment in the Tox21 HEK293 Progesterone Receptor (PR) Antagonism Beta-lactamase Follow-Up Assay (AID 2283936).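 Note: hits lower the luminescence signal meaning cytotoxicity.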 In outline: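 PR-UAS-bla HEK293T cells (3,000/well, 2% charcoal-stripped FBS) given compound plus R5020 agonist, 16 h at 37C. CellTiter-Glo added after bla read, 30 min at room temperature; luminescence loss indicates cytotoxicity.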

For assay [8], the target named is PGR (gene 5241) (UniProt P06401). Kind of assay: TOX21_PR_LUC_Followup_Antagonist: Tox21 HEK293 Progesterone Receptor (PR) Antagonism Luciferase Follow-Up Assay (AID 2283938).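 Note: curve fitted upward as signal gain over DMSO baseline despite antagonist label.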 In outline:
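Luminescence from ONE-Glo was measured 30 min after reagent addition, following 16 h exposure of HEK293-PR-A-luc cells (3,000/well, plated 5 h earlier) to DMSO-dissolved compounds at 37C; DMSO served as baseline.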

The nature of assay [9]: TOX21_PR_LUC_Followup_Antagonist_viability: Viability Assessment in the Tox21 HEK293 Progesterone Receptor (PR) Antagonism Luciferase Follow-Up Assay (AID 2283940). The method in brief:
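HEK293-PR-A-luc cells, precultured 5 days in assay medium with 10% charcoal-stripped FBS, were seeded at 3,000 cells/well, treated with compounds in DMSO for 16 h at 37C, and viability was read as cellular ATP by CellTiter-Glo luminescence.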

Assay [10] deals with PGR (gene 5241) (UniProt P06401). Put plainly: TOX21_PR_BLA_Followup_Agonist_ratio: Tox21 HEK293 Progesterone Receptor (PR) Agonism Beta-lactamase Follow-Up Assay, Ratio (AID 2283933). In outline:
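PR-UAS-bla HEK293T cells (GAL4-UAS beta-lactamase reporter) in medium with 2% charcoal-stripped FBS received compounds after 6 hr at 37C, then incubated 16 hr. LiveBLAzer FRET substrate added, 2 hr room temperature; cleaved/uncleaved (ch2/ch1) ratio fitted upward versus DMSO.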

The target is the same in assay [11]. Kind of assay: TOX21_PR_LUC_Followup_Agonist: Tox21 HEK293 Progesterone Receptor (PR) Agonism Luciferase Follow-Up Assay (AID 2283937; active = hit-call score of the fitted dose curve at least 0.9, where 1 is the maximum; inactive = score below 0.9). In outline:
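HEK293-PR-A-luc cells, pre-cultured 5 days in medium with 10% charcoal-stripped FBS, were seeded at 3,000 cells/well, rested 5 h at 37C, then exposed to compounds 16 h at 37C; luciferase read by ONE-Glo luminescence after 30 min.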

The nature of assay [12]: CEETOX_H295R_11DCORT_noMTC: CeeTox H295R High-throughput Steroidogenesis Assay for 11-Deoxycortisol (11DCORT), maximum tolerated concentration (MTC) filtered results only (AID 2283911; active = hit-call score of the fitted dose curve at least 0.9, where 1 is the maximum; inactive = score below 0.9). Conditions: actives raise or lower the signal. The method in brief: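 Values carry no filtering for maximum tolerated concentration: medium from forskolin-primed (10 uM, 48 h) H295R cells after 48 h chemical exposure (0.1% DMSO) was MTBE-extracted, and 11-deoxycortisol quantified by reverse-phase HPLC-MS/MS. Fitting was bidirectional against DMSO.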

The nature of assay [13]: CEETOX_H295R_OHPREG_noMTC: CeeTox H295R High-throughput Steroidogenesis Assay for OH-Pregnenolone (OHPREG), maximum tolerated concentration (MTC) filtered results only (AID 2283912; active = hit-call score of the fitted dose curve at least 0.9, where 1 is the maximum; inactive = score below 0.9). Conditions: actives raise or lower the signal. In outline:
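Steroidogenesis in H295R cells (OECD 456, modified): after 48 h forskolin priming and 48 h chemical treatment, secreted 17alpha-hydroxypregnenolone is measured by HPLC-MS/MS. Activity is fitted in both directions against DMSO; concentrations are not filtered by MTT-based MTC.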

Assay [14] in a line: CEETOX_H295R_OHPROG_noMTC: CeeTox H295R High-throughput Steroidogenesis Assay for OH-Progesterone (OHPROG), maximum tolerated concentration (MTC) filtered results only (AID 2283914; active = hit-call score of the fitted dose curve at least 0.9, where 1 is the maximum; inactive = score below 0.9). Conditions: actives raise or lower the signal. The method in brief:
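Forskolin 10 uM, 48 h prestim → test cmpd in DMSO (0.1% final), 48 h → medium MTBE extraction → LC-MS/MS quant of 17alpha-OH-progesterone. Bidirectional fit vs DMSO; no MTT-based MTC filtering.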

Assay [15] can be described thus: CEETOX_H295R_CORTISOL_noMTC: CeeTox H295R High-throughput Steroidogenesis Assay for Cortisol, maximum tolerated concentration (MTC) filtered results only (AID 2283916; active = hit-call score of the fitted dose curve at least 0.9, where 1 is the maximum; inactive = score below 0.9). The following applies: actives raise or lower the signal. The method in brief:
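Cortisol secretion measured by LC-MS/MS after 48 h chemical treatment (final 0.1% DMSO) of forskolin-primed (10 uM, 48 h) H295R cells; gain or loss fitted relative to DMSO, without maximum-tolerated-concentration filtering.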

Assay [16] in a line: CEETOX_H295R_CORTIC_noMTC: CeeTox H295R High-throughput Steroidogenesis Assay for Corticosterone (CORTIC), maximum tolerated concentration (MTC) filtered results only (AID 2283917; active = hit-call score of the fitted dose curve at least 0.9, where 1 is the maximum; inactive = score below 0.9). Conditions: actives raise or lower the signal. In outline: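 Following OECD 456 with minor changes, H295R cultures received 10 uM forskolin for 48 h, then test chemical at 0.1% DMSO for 48 h. Media steroids were extracted and measured by LC-MS/MS.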

A short description of assay [17]: CEETOX_H295R_DOC_noMTC: CeeTox H295R High-throughput Steroidogenesis Assay for DOC, maximum tolerated concentration (MTC) filtered results only (AID 2283918; active = hit-call score of the fitted dose curve at least 0.9, where 1 is the maximum; inactive = score below 0.9). Conditions: actives raise or lower the signal. In outline:
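11-Deoxycorticosterone secreted by human adrenal H295R cells quantified by HPLC-MS/MS after 48 h chemical exposure (0.1% DMSO), following 48 h 10 uM forskolin prestimulation. Concentrations not filtered by MTT-derived MTC; bidirectional fitting.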

Assay [18] is described as follows: CEETOX_H295R_ESTRADIOL_noMTC: CeeTox H295R High-throughput Steroidogenesis Assay for Estradiol, maximum tolerated concentration (MTC) filtered results only (AID 2283919; active = hit-call score of the fitted dose curve at least 0.9, where 1 is the maximum; inactive = score below 0.9). Conditions: actives raise or lower the signal. In outline: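 H295R human adrenal cells pre-stimulated 48 h with 10 uM forskolin, then exposed 48 h to chemical (0.1% DMSO final). Estradiol in medium measured by HPLC-MS/MS after MTBE extraction and dansyl derivatization; bidirectional fit versus DMSO, concentrations not MTT-filtered.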

Assay [19] is described as follows: CEETOX_H295R_PROG_noMTC: CeeTox H295R High-throughput Steroidogenesis Assay for Progesterone (PROG), maximum tolerated concentration (MTC) filtered results only (AID 2283920; active = hit-call score of the fitted dose curve at least 0.9, where 1 is the maximum; inactive = score below 0.9). The following applies: actives raise or lower the signal. The method in brief: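 H295R cells; forskolin 10 uM x 48 h prestim; test cpd 48 h, 0.1% DMSO final; media progesterone via LC-MS/MS; bidirectional fit vs DMSO; no MTT-based MTC filter applied.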

The nature of assay [20]: CEETOX_H295R_ESTRONE_noMTC: CeeTox H295R High-throughput Steroidogenesis Assay for Estrone, maximum tolerated concentration (MTC) filtered results only (AID 2283921; active = hit-call score of the fitted dose curve at least 0.9, where 1 is the maximum; inactive = score below 0.9). The following applies: actives raise or lower the signal. The method in brief: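 H295R cells prestimulated 48 h with 10 uM forskolin, then exposed 48 h to chemical in 0.1% DMSO; medium estrone measured by HPLC-MS/MS after MTBE extraction and dansyl derivatization, fitted bidirectionally versus DMSO without MTT-based MTC filtering.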

Chain of frog Thyroid hormone Receptor alpha (TRa), thra-a (gene 397942) (P15204 whole entry, looked up, the tested form may be a part): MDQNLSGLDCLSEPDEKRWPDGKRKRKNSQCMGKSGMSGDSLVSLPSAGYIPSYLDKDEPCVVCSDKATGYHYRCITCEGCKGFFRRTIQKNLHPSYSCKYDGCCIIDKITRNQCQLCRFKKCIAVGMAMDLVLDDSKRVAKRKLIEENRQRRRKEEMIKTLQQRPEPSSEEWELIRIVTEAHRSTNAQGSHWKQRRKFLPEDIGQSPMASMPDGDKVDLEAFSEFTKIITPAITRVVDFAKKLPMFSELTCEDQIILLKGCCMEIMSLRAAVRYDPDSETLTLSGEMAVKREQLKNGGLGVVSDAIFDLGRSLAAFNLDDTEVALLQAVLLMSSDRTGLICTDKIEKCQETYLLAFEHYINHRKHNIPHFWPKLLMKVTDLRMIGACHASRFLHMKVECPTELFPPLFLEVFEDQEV
Chain of PGR (gene 5241) (P06401 whole entry, looked up, the tested form may be a part): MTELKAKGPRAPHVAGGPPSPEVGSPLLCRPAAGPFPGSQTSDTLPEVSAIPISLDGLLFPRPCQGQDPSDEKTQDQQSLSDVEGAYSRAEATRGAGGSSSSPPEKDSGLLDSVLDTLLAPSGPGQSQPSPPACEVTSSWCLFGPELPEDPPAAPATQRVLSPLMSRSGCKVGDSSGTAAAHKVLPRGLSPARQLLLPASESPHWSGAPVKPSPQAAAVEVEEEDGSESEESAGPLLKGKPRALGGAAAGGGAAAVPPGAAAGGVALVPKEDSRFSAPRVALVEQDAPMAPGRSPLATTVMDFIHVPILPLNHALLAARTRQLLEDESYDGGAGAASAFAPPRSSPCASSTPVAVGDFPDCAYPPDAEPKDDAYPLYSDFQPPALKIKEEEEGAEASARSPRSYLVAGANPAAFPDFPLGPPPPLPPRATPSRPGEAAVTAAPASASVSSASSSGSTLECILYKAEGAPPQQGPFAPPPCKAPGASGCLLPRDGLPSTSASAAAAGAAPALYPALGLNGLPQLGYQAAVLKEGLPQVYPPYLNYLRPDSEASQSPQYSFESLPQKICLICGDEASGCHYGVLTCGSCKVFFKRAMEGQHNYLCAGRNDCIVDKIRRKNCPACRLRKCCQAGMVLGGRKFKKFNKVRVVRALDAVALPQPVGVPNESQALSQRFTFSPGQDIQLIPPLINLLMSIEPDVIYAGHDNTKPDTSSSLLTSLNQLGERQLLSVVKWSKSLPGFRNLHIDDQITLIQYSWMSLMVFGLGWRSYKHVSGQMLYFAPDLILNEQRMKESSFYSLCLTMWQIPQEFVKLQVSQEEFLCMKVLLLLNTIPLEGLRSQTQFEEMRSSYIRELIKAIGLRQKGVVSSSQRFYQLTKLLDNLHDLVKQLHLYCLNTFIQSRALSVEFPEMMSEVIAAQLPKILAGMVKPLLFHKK
Chain of human Thyroid hormone Receptor beta (TRb), THRB (gene 7068) (P10828 whole entry, looked up, the tested form may be a part): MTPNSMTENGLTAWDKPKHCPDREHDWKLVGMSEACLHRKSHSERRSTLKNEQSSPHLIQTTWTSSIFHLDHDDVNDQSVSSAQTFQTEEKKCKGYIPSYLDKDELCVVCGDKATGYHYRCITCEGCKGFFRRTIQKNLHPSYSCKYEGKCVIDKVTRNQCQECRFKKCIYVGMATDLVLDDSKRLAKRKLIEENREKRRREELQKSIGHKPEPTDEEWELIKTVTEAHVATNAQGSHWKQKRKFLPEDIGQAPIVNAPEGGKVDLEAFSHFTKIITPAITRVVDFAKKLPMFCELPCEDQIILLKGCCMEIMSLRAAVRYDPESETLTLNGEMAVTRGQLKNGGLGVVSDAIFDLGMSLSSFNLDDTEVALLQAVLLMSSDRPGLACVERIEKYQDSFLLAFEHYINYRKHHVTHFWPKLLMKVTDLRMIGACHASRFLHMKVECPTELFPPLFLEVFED
Chain of human Thyroid hormone Receptor alpha (TRa), THRA (gene 7067) (P10827 whole entry, looked up, the tested form may be a part): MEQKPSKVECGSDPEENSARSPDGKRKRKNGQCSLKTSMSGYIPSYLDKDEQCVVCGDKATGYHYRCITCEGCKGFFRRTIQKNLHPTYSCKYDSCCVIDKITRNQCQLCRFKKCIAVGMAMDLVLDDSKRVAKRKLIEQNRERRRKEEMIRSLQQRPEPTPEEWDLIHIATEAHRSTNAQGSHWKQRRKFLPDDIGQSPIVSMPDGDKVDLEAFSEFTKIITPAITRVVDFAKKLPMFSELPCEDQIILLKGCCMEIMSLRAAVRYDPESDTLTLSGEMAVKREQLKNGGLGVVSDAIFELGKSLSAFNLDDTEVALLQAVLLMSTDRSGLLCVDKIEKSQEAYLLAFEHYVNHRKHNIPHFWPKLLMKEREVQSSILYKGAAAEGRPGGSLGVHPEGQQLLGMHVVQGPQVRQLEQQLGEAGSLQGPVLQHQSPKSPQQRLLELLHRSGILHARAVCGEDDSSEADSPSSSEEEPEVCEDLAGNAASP

For `CC(C)Oc1cc(-n2nc(C(C)(C)C)oc2=O)c(Cl)cc1Cl`, the call in assay [1], in [2], in assay [3] and in [4] was inactive.
Take `N#Cc1cc(Br)c(O)c(Br)c1`: the outcome in [4] was inactive.
Consider `COP(=S)(OC)Oc1nc(Cl)c(Cl)cc1Cl`, for which the compound was called inactive in assay [1], in assay [2], in [3] and in assay [4].
As to `COC(=O)C(C)Oc1ccc(Oc2ccc(Cl)cc2Cl)cc1` (stereo unspecified), the outcome in assay [4] was inactive.
As a reminder, the AC50 is the midpoint of the concentration-response curve, whichever way the signal moves. For `C=CC1(C)OC(=O)N(c2cc(Cl)cc(Cl)c2)C1=O` (stereo unspecified), the half-maximal activity concentration (AC50) in assay [1] was 100 µM (active). Also, the compound was called inactive in [2], in [3], in [4], in assay [5], in [6] and in assay [7]. Besides, the compound was classed as inactive in assay [8] and in assay [9].
Turning to `O=C(Nc1ccccc1)Nc1ccnc(Cl)c1`, the AC50 in assay [4] was 40.1 µM (active).
In the case of `N#CC(CCc1ccc(Cl)cc1)(Cn1cncn1)c1ccccc1` (stereo unspecified), the figures for the AC50 in assay [4], in assay [5] and in assay [8] were 60.2 µM (active), 17.8 µM (active) and 22.5 µM (active), respectively. The outcome in [10], in assay [6], in assay [7], in assay [11] and in assay [9] was inactive.
On to `CCOC(=O)C(Cl)Cc1cc(-n2nc(C)n(C(F)F)c2=O)c(F)cc1Cl` (stereo unspecified), for which, in assay [4], the outcome was inactive.
On the same count and under the same terms, as for `Cc1ccc(-c2c(Cl)nc(C#N)n2S(=O)(=O)N(C)C)cc1`, the entry is “inactive”.
With `CCCCOC(=O)c1ccccc1C(=O)OCCCC`, the compound was classed as inactive in assay [1], in [2], in assay [3], in assay [4], in [12] and in assay [13]. The call in assay [14], in assay [15], in [16], in assay [17], in assay [18] and in [19] was inactive. Further, in [20], the outcome was inactive.
Consider `CCCC1COC(Cn2cncn2)(c2ccc(Cl)cc2Cl)O1` (stereo unspecified), for which the compound was called inactive in [1], in assay [3] and in assay [4].
Consider `COc1ccc(C(c2ccc(OC)cc2)C(Cl)(Cl)Cl)cc1`, for which the result in assay [1], in [4], in assay [6], in [7] and in [9] was inactive. Besides, the AC50 in [5] was 6.48 µM (active); in assay [8], 15.2 µM (active).
For the compound `N#Cc1nn(-c2c(Cl)cc(C(F)(F)F)cc2Cl)c(N)c1S(=O)C(F)(F)F` (stereo unspecified), the outcome in assay [4] was inactive.
`CCc1nn(C)c(C(=O)NCc2ccc(C(C)(C)C)cc2)c1Cl`: the concentration at half-maximal activity (AC50) in [4] was 9.92 µM (active).
As for `CCCCC(CC)COC(=O)c1ccccc1C(=O)OCC(CC)CCCC` (stereo unspecified), the outcome in [1], in assay [3], in [12], in [13], in assay [14] and in assay [15] was inactive. For the same compound, the call in assay [16], in assay [17], in assay [18], in assay [19] and in assay [20] was inactive.
